Source: PubChem
TDP1 block = inhibitors of human tyrosyl-DNA phosphodiesterase TDP1; hit rate 0.28% among 350,000; Potency, µM (series often up to 130 µM), for the others: top-dose activity change, negative = inhibition, usual class: inhibitors; recombinant TDP1, AlphaScreen DNA substrate cleavage; AID 485290; further: potency means the concentration at half of the fitted maximal effect; on the % scale 0 is the no-effect control and ±100 the full control effect; nearly all actives have a fitted effect of over 40% in size
Target sequence (Q9NUW8 whole entry, looked up): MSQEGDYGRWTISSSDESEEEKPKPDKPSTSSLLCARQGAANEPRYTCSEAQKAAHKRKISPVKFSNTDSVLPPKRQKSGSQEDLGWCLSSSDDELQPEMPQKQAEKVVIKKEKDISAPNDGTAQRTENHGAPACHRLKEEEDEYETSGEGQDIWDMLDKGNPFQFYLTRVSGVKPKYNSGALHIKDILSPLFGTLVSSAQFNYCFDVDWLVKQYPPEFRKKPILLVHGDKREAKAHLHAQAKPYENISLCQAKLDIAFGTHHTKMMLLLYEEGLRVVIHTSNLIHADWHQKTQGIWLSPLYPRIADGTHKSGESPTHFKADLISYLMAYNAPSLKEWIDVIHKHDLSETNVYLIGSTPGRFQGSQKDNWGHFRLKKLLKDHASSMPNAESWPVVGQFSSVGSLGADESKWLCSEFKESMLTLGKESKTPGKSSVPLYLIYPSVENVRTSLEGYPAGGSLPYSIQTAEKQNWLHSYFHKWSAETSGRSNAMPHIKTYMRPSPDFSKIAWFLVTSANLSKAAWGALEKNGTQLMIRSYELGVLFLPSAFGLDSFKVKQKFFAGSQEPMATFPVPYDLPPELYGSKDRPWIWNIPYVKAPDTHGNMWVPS
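Steps: enzyme plus compound, 15 min RT; add biotin/phosphotyrosine-FITC oligonucleotide (15 nM final), react 5 min; add donor/acceptor beads (10 ug/ml final), 10 min; read AlphaScreen. Tdp1 at 1 nM final.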
IL-1B inflam inh = blocks inflammasome-driven IL-1 beta release. THP-1 LPS/ATP IL-1B secretion, AlphaLISA, 16 h; hits give low values. activity change, % at 57.5 µM. hit rate 4.7% among 360,000. AID 743279; in the data active means activity change below about -50%; inconclusive means mostly about -30% to -49%; further: on the % scale 0 is the no-effect control and ±100 the full control effect
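Secreted IL-1B measured by AlphaLISA bead assay after 16 h compound exposure of THP-1 cells; compounds (final up to 57.5 uM) added 1 h before LPS (250 ng/mL) and ATP (1.25 mM) stimulation; lower signal means less secretion.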
DT40 TDP1 no CPT = qHTS for Inhibitors of human tyrosyl-DNA phosphodiesterase 1 (TDP1): qHTS in cells in absence of CPT; DT40 Tdp1-/- hTDP1 cells, no CPT, ATP luminescence, 48 h; hit rate 15% among 420,000; Potency, µM (titrated, usually from 46.2 µM), inactives show top-dose activity change, negative = growth inhibition, usual class: inhibitors; further: potency means the concentration at half of the fitted maximal effect; on the % scale 0 is the no-effect control and ±100 the full control effect; nearly all actives have a fitted effect of over 55% in size
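Cells were dispensed at 400 per well, compounds added by pin tool, plates incubated ≥48 hr at 37 °C, then CellTiter-Glo added for 30 min at room temperature before luminescence reading. Line: DT40 Tdp1-/- complemented with hTDP1; camptothecin omitted.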
TGFb SMAD3 inh = inhibitors of TGF-b signaling | hit rate 1.2% among 410,000 | HepG2 CAGA-GFP TGF-b/SMAD3 reporter, GFP fluorescence, 18 h; TGF-beta stimulated, 500 pg/mL final | Potency, µM (highest dose often 46.1 µM), for inactives: top-dose activity, negative = inhibition, most hits filed as inhibitors; further: potency means the concentration at half of the fitted maximal effect; on the % scale 0 is the no-effect control and ±100 the full control effect; nearly all actives have a fitted effect of over 65% in size
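First, reporter cells (HEPG2 CAGA-GFP) rested 2 h at 37 degrees C. Next, compounds were pinned in and TGF-beta added to 500 pg/mL final. After 18 h, GFP was imaged per cell and summed per well.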
HepG2 viability = counter-screen for TGF-b inhibitors: cytotoxicity in HepG2 cells; HepG2 CAGA-GFP viability, ATP luminescence, 18 h; Potency, µM (top dose mostly 46.1 µM), inactives show top-dose activity change, negative = cytotoxicity, most hits filed as cytotoxic; hit rate 0.76% among 410,000; further: potency means the concentration at half of the fitted maximal effect
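HepG2 CAGA-GFP cells (1000/well, DMEM with 1% FBS) received compound, then TGF-beta at 500 pg/mL final, and were incubated 18 hours at 37 degrees C. Viability was read by CellTiter-Glo luminescence. Media-only wells were set as complete cell-killing and DMSO as no toxicity.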
TDP1 cell CPT = DT40-hTDP1 cell growth loss with CPT. chicken DT40 Tdp1-/-;hTDP1 cells + 20 nM CPT, ATP luminescence, 48 h. hit rate 12% among 420,000. AID 686979. Potency, µM (titrated, usually from 46.2 µM), without a hit: at the highest dose activity change, negative = growth inhibition, actives largely listed as inhibitors; further: potency means the concentration at half of the fitted maximal effect; on the % scale 0 is the no-effect control and ±100 the full control effect; nearly all actives have a fitted effect of over 55% in size
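Cell growth measured by CellTiter-Glo luminescence after a minimum 48 h, 37 C compound exposure with 20 nM CPT in Tdp1-knockout DT40 cells stably expressing hTDP1, seeded 400/well; qHTS titration format.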
Active calls of the source: *; u = inconclusive; x = no result shown; [ ] = another dose, or the depositor's remark. This is a sample that favours compounds with a hit; in the whole collection about 18% have one here. Unless noted, the call rests on the fitted dose curve; in most records, active means well fitted curve in the direction sought with a large enough effect; inconclusive means small, poorly fitted or top-dose-only effect, or another doubt; inactive means no such curve, though single readings can be large; an effect the other way counts as inactive or inconclusive.

SMILES	TDP1 block	IL-1B inflam inh	DT40 TDP1 no CPT	TGFb SMAD3 inh	HepG2 viability	TDP1 cell CPT
C#CCOC(=O)Nc1cccn(Cc2c(Cl)cccc2Cl)c1=O	2%	u	10µM*	u	-21%	21µM*
Oc1c(CNc2ccccc2)cc(COCc2ccccc2)c2cccnc12	2%	x	x	u	-10%	x
CCOC(=O)c1cc(-c2ccccc2)n(CC(=O)NCc2ccc(C)cc2)c1C	-1%	x	8.2µM*	0%	-2%	u
COc1ccc(CCC(=O)OCc2csc(CC(=O)Nc3ccccc3C)n2)cc1	-2%	-8	-20%	24%	3%	-12%
O=C(CCS(=O)(=O)c1ccccc1)Nc1nnc(C(F)(F)F)s1	x	3	13µM*	u	-9%	u
Cc1ccc2nc(NC(=O)CCn3cccc3)sc2c1	0%	-5	u	5%	-2%	-19%
C(=C\c1ccccc1)/CN1CCN(C(c2cccc3ccccc23)c2nnnn2C2CCCC2)CC1 (stereo not given)	x	u	9.2µM*	u	-12%	21µM*
CC(=O)c1cccc(OCC(=O)c2cc(C)n(-c3cc(C)on3)c2C)c1	6%	-17	18µM*	13%	-28%	18µM*
COc1ccc2c(c1OC)C(=O)O[C@@H]2[C@H]1c2c(cc3c(c2OC)OCO3)CCN1C	5%	x	-25%	20%	-8%	4%
Nc1cccc2[nH]c(=O)c3ccccc3c12	x	-8	-19%	4%	-7%	u
C=C(CC1([C@@H](NP(=O)(c2ccccc2)c2ccccc2)[C@H]2C[C@@H]2CCCC)CC1)c1cccc(OC)c1	1%	x	x	x	x	x
Cn1c(=O)c2c(nc(N3CCN(c4ccc([N+](=O)[O-])cc4)CC3)n2C)n(C)c1=O	5%	-5	18µM*	0%	-149%	-20%
CCOc1ccc(N=C/C=C/c2ccccc2)c(O)c1	1%	-6	18µM*	14µM*	-121%	18µM*
C=CCN1CCc2c(cc(O)c(O)c2Br)[C@@H](c2ccccc2)C1	13%[56.1 µM]	106	7.3µM*	-29%	-50%	u
COc1cc(OC)c(NS(=O)(=O)c2cc3c(cc2C)N(C(C)=O)CCO3)cc1Cl	8%	x	u	-44%	-29%	-24%
Cc1cccc2cc(CN(CCCO)C(=O)Nc3ccccc3Cl)c(=O)[nH]c12	5%	-23	-21%	-1%	2%	u
Cc1ccc(S(=O)(=O)C(C#N)c2nc3ccccc3nc2N2CCCC2)cc1 (stereo not given)	2%	7	u	u	-21%	-29%
CC1(C(=O)Nc2ccc3c(c2)OCCO3)CCN1C(=O)C1(c2ccccc2)CC1 (stereo not given)	x	1	-27%	23%	0%	u
Cc1ccnc2c(O)cccc12	x	x	0.89µM*	3.5µM*	4µM*	1.3µM*
CCOC(=O)Cn1c(=O)n(CC2CCCO2)c2nc(-c3c(F)cccc3Cl)nc(C(N)=O)c21 (stereo not given)	3%	x	x	5%	-2%	x
O=C(O)c1cccc(NC(=O)c2cc3cc(Br)cc(Br)c3oc2=O)c1	-2%[12.3 µM]	x	-2%	9%	1%	-2%
O=C(NC(=S)N1CCN(c2ccc(Cl)cc2[N+](=O)[O-])CC1)c1ccco1	-2%	12	u	7%	-7%	u
C[C@H](CO)N1C[C@H](C)[C@@H](CN(C)S(=O)(=O)c2ccc(-n3cccn3)cc2)OCc2cnnn2CCCC1=O	x	2	6%	8%	-2%	-3%
CCOC(=O)C1=CCN(S(=O)(=O)c2ccccc2F)C1c1ccccc1 (stereo not given)	x	47	16µM*	u	-4%	u
COc1ccc(-c2oc(=O)c3cc(OC)c(OC)cc3c2-c2ccc3c(c2)OCO3)cc1	-1%	-11	18µM*	3%	-32%	16µM*
SMILES	TDP1 block	IL-1B inflam inh	DT40 TDP1 no CPT	TGFb SMAD3 inh	HepG2 viability	TDP1 cell CPT
Cc1nnc(NCc2ccco2)c2ccccc12	1%	-6	-16%	-2%	5%	-17%
COc1cccc(/C=C/C(=O)Nc2ccc3c(c2)OCCO3)c1OC	1%	-78*	u	14%	-29%	18µM*
COc1ccc(Cl)cc1C(=O)NCc1nc(-c2cccc(C)c2)no1	-5%	x	-26%	-8%	-40%	u
CCCN1CCC(=O)N([C@H](CSc2ccc(C)cc2)Cc2ccccc2)CC1	4%	-17	u	-1%	-25%	29µM*
Cc1cc(NC(=O)c2cnn3c(C(F)F)cc(C4CC4)nc23)no1	0%	-5	12µM*	7%	-75%	u
CC(C)c1ccc(NC(=O)c2ccc3c(c2)CCCN3S(C)(=O)=O)cc1	2%	x	4.1µM*	3%	-48%	6.5µM*
CCc1ccc(NC(=O)c2ccc3c(c2)CCN3S(C)(=O)=O)cc1	x	-23	26µM*	-5%	-12%	u
Cc1cccc(NC(=O)c2ccc([N+](=O)[O-])s2)c1C	-5%	-15	21µM*	11µM*	14µM*	15µM*
Cc1ccc(O)c(NC(=O)CSc2n[nH]c(-c3ccccc3)n2)c1	3%	88	16µM*	u	-46%	u
CCCCN(C)CCN1C(=O)C2C(C(=O)Nc3ccc(C)cc3)C3C=CC2(O3)C1C(=O)NC1CCCCC1 (stereo not given)	6%	-54*	-22%	-17%	-6%	0%
CC1CCc2sc(C(=O)OCC(=O)NCc3ccc(F)cc3)cc2C1 (stereo not given)	5%	7	15µM*	0%	-20%	21µM*
CC(=O)N1CCCc2cc(S(=O)(=O)N(C)CC(=O)Nc3ccc(Cl)cc3C)ccc21	-2%	x	23µM*	0%	-41%	23µM*
COc1ccc(S(=O)(=O)N2CCCc3ccccc32)cc1OC	-2%	53	-16%	u	-6%	u
CCOC(=O)N1CCN(C(=O)CN(c2cccc(Cl)c2C)S(=O)(=O)c2ccc(C)cc2)CC1	x	x	u	-30%	-11%	21µM*
COc1ccc(OC(=O)c2cccc([N+](=O)[O-])c2)c(C(=O)/C=C/c2cccs2)c1	7%	-53*	u	0%	-47%	u
